From PubChem
Hits are enriched below; roughly 4.5% of the tested compounds scored in any of these assays.
Mdm2-MdmX inh: inhibitors of human Mdm2-MdmX association, primary screen, cell-based, luminescence, split luciferase, SaOS-2, uHTS; Protein Mdm4 (Homo sapiens) + E3 ubiquitin-protein ligase Mdm2 (Homo sapiens), …; SaOS-2 split-luciferase Mdm2/MdmX complementation; inhibition, % at 8 µM; actives 3% (n = 330,000); AID 485346, 2010;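 active = inhibition of at least 50% at 8 µM in the primary screen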
Target sequence (O15151 whole entry, looked up): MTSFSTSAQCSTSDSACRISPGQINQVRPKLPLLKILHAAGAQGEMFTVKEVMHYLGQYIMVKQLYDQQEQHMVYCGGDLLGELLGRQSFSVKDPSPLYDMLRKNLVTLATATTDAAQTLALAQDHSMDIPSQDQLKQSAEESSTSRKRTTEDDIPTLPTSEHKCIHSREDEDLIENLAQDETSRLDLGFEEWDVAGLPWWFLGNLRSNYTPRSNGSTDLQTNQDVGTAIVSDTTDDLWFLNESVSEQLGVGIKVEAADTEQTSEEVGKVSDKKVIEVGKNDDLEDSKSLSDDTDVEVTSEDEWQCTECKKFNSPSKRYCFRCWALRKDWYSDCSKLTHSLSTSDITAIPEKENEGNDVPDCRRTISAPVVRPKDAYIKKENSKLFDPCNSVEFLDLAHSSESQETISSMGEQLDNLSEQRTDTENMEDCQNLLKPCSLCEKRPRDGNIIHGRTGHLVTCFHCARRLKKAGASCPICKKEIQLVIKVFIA
Target sequence (Q00987 whole entry, looked up): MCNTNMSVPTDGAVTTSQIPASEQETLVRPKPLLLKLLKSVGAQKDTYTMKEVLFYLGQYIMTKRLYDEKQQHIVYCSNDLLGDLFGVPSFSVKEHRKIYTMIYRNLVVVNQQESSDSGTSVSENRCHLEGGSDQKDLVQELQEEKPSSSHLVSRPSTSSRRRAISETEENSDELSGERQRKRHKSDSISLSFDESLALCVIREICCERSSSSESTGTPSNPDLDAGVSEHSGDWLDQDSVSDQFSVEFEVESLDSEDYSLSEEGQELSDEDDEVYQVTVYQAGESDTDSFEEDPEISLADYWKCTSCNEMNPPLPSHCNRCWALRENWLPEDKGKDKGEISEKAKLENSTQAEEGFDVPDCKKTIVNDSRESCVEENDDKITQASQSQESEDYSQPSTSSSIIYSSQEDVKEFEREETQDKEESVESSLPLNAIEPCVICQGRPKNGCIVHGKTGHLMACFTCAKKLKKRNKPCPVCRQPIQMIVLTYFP
697 NFkB inh: inhibitors of PMA/ionomycin-induced NF-kB reporter, 697 cells, primary screen, B-cell NF-kB inhibitor project, cell-based, luminescence, uHTS | actives 0.33% (n = 330,000) | 697 B-cell NF-kB luciferase reporter, 16 h | AID 435022, 2010 | inhibition, % at 4 µM; in the data active = inhibition above about 35%
Gli-Sufu antag: Gli-Sufu pathway antagonists, primary screen, luciferase luminescence, Sufu-KO-LIGHT cells, uHTS; Sufu-KO-LIGHT fibroblasts, Gli luciferase reporter luminescence; inhibition, % at 5 µM; actives 0.74% (n = 340,000); AID 588413, 2011;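 active = inhibition above about 55%, limit read from the data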;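 also: 0% = DMSO-treated cells and 100% = wells with medium but no cells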
Beta cell apopt: inhibitors of cytokine-induced beta cell apoptosis, primary screen, luminescence; INS-1E cytokine-induced death, ATP luminescence, 48 h; percent of positive-control rescue, neutral wells zero; AID 435005, 2010; actives 0.8% (n = 300,000); protection from apoptosis, % (concentration not given with the values);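 active = Every replicate reaches about 75%, or at least half do and their mean reaches it too, limit read from the data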;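 also: 0% = cytokine-treated negative control wells and 100% = positive control rescue; higher means more ATP so stronger rescue from cytokine killing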
Jurkat NFkB inh: inhibitors of induced NF-kB luciferase reporter, primary screen, TCR NF-kB activation inhibitor project, cell-based, luminescence, uHTS. actives 0.53% (n = 330,000). Jurkat, PMA/ionomycin-induced NF-kB luciferase reporter. inhibition, % at 4 µM. AID 435003, 2010; in the data active = inhibition above about 50%
CSC inhib: cancer stem cell viability inhibitors, primary screen, luminescence. cancer stem cell-like cells viability. inhibition, % at 7.5 µM. actives 1.1% (n = 300,000). AID 2717, 2010; in the data active = inhibition above about 75%; tested in HMLE shEcad cells
Mdm2-MdmX conf: Mdm2-MdmX complex disruptors, retested hits, confirmation, luminescence, single concentration. shares compounds with Mdm2-MdmX inh. Mdm2-MdmX binding, luminescent assay. inhibition, % at 8 µM. actives 55% (n = 10,000). AID 489028, 2010; in the data active = inhibition above about 40%
FLuc counter: full-length luciferase signal inhibition, confirmation, counter-screen for Mdm2/MdmX interaction inhibitor project, cell-based, single concentration, SaOS-2 | shares compounds with Mdm2-MdmX inh | SaOS-2 full-length luciferase counterscreen, luminescence | inhibition, % at 8 µM | actives 77% (n = 6,200);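 active = mean inhibition at 8 µM reaching about 37%, which flags the compound as non-specific, limit read from the data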;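 also: p53-null SaOS-2 cells with luciferase driven by a doxycycline-inducible promoter; compound on cells about two nights before reading with doxycycline added after day one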
* hit, by the source's call; . = no result given.

SMILES	Mdm2-MdmX inh	697 NFkB inh	Gli-Sufu antag	Beta cell apopt	Jurkat NFkB inh	CSC inhib	Mdm2-MdmX conf	FLuc counter
COc1cc2cc(-c3ccc(OC)c(OC)c3C)nc(N)c2cc1OC	93.5*	-12.9	45.6	-10.8	47.5	62.7	70.5*	61.6*
CCC(C)Nc1ccc(NC(C)CC)cc1 (stereo not drawn)	96.7*	-2.7	46.1	108.8*	-1.7	81.5*	68.3*	17.8
O=C(N/N=C/c1cccn1-c1ccc(O)cc1)c1cccc2ccccc12	64.1*	21.6	-3.0	-8.9	-2.5	10.8	1.2	.
CN(C)CCCN(C(=O)COc1ccccc1)c1nc2cc3c(cc2s1)OCCO3	22.6	4.0	18.6	-3.3	-71.8	-3.6	.	.
COc1ccc2cc(C(=O)N/N=C/c3sc4ccccc4c3O)ccc2c1	89.2*	-21.7	-8.0	92.3*	1.1	147.5*	88.7*	32.4
Cc1c(C)c2c(c(C)c1O)CCC(C)(C(=O)O)O2 (stereo not drawn)	-21.8	-21.7	-2.5	-1.4	7.8	-13.0	.	.
O=C(NCc1csc2ccccc12)Nc1cc(Cl)cc(Cl)c1	69.1*	17.8	-1.8	5.8	5.8	18.8	16.9	.
CCc1nc(N)nc(N)c1-c1ccc(NCCN)c([N+](=O)[O-])c1	.	.	8.1	.	.	.	.	.
COc1ccc(OC)c(-c2cc(C(=O)Nc3ccc(F)cc3F)no2)c1	58.5*	17.2	4.5	-7.8	-5.6	17.7	14.4	.
Clc1ccc(/C=C/c2ncc[nH]2)c(Cl)c1	-0.9	-16.0	-24.1	8.0	-20.4	-2.3	.	.
Cc1ccnc(NC(=O)CN(C)S(=O)(=O)c2cccc3nsnc23)c1	-10.3	-4.1	7.5	-11.4	-11.4	-20.9	.	.
COc1ccccc1N1CCN(C(=O)C2CC2)CC1	15.8	-6.6	4.3	.	-7.5	-14.8	.	.
CS(=O)(=O)c1cccc(C(=O)N(CCc2ccccc2)Cc2cccs2)c1	6.5	3.5	0.6	-3.0	-2.1	2.2	.	.
COc1cc2c(cc1OC)CN(C(=O)/C=C/c1ccc([N+](=O)[O-])cc1)CC2	31.9	3.3	5.2	-4.8	15.4	-2.5	.	.
CN(C)c1ccc(C(=O)OCC(=O)Nc2ccc(S(N)(=O)=O)cc2)cc1	52.9*	13.0	-5.8	2.9	2.8	-9.5	-11.9	.
CCCCCc1nnc(NC(=O)c2cccc(S(=O)(=O)N3CCOCC3)c2)s1	-3.5	-3.3	-1.7	.	4.1	.	.	.
CCOC(=O)C1=C(c2ccccc2)NC(N)=NC1c1ccc(OCc2ccc(C(=O)OC)cc2)cc1 (stereo not drawn)	100.1*	-12.8	-0.4	-4.2	18.9	-4.5	35.4	72.3*
CC1CCc2nc(NC(=O)Cc3cccs3)sc2C1 (stereo not drawn)	-112.3	-101.1	-78.5	0.0	-104.8	0.8	.	.
O=C(NC1CCN(Cc2ccccc2)CC1)c1cc(S(=O)(=O)N2CCOCC2)ccc1Cl	.	.	2.3	.	.	.	.	.
C[C@H](CO)N1C[C@H](C)[C@@H](CN(C)C(=O)Nc2ccccc2)Oc2c(NC(=O)C3CCCCC3)cccc2C1=O	9.5	3.9	-0.4	-1.6	9.6	-0.5	.	.
O=C(CCN1C(=O)/C(=C/c2ccccc2)SC1=S)N1CCCCCC1	95.1*	-27.8	34.2	10.2	-4.3	31.7	77.2*	51.6*
N#Cc1c([N+](=O)[O-])cc([N+](=O)[O-])cc1S(=O)(=O)Cc1ccccc1	97.8*	-20.5	0.5	113.1*	4.1	124.5*	95.8*	0.4
CCCn1cc(S(=O)(=O)c2ccccc2)c(=O)c2cc(F)c(N3CCN(C)CC3)cc21	11.4	3.2	3.4	-1.0	0.6	6.8	.	.
O=C(NCC1CCCO1)c1cccc(S(=O)(=O)N2CCCCC2)c1 (stereo not drawn)	8.6	-16.1	-2.4	.	-12.2	.	.	.
O=C(c1cn(-c2ccccc2)nc1-c1cccnc1)N1CCCC(C(F)(F)F)C1 (stereo not drawn)	-8.4	-7.7	-2.8	-3.4	-5.3	-8.5	.	.
SMILES	Mdm2-MdmX inh	697 NFkB inh	Gli-Sufu antag	Beta cell apopt	Jurkat NFkB inh	CSC inhib	Mdm2-MdmX conf	FLuc counter
CN(C)CCCN(C(=O)CCc1ccccc1)c1nc2ccc(Br)cc2s1	57.7*	3.1	41.8	14.3	5.0	49.3	36.8	51.7*
COc1ccc2cc3c(N)nn(C(=O)Cc4c[nH]c5ccccc45)c3nc2c1	93.2*	-4.3	-9.1	-27.9	45.1	50.7	98.1*	52.1*
O=C(c1ccc(S(=O)(=O)Cc2ccccc2Cl)c([N+](=O)[O-])c1)N1CCN(c2ccccn2)CC1	75.1*	23.2	14.6	-27.0	4.0	37.2	64.0*	38.6*
O=[N+]([O-])c1cccnc1N1CCC(c2cc(-c3ccc(Cl)cc3)n[nH]2)CC1	54.3*	-35.4	-17.0	3.5	7.1	101.3*	1.1	.
COc1ccc(-c2cc(C(=O)Nc3cccc(S(=O)(=O)NCc4ccco4)c3)c3ccccc3n2)cc1OC	54.0*	13.4	5.2	11.0	5.5	.	65.8*	64.1*
COCCN(C(=S)Nc1c(C)cc(C)cc1C)C(C)c1cccs1 (stereo not drawn)	11.7	1.6	8.0	0.4	-1.5	16.7	.	.
Cc1ccc(C)c(N2CCN(CCCNC(=O)Cn3cccc3C(=O)c3ccccc3)CC2)c1	59.3*	4.1	32.1	9.8	12.9	-2.1	24.0	.
CCOc1ccccc1NC(=O)COC(=O)c1cnc(C)cn1	-2.2	5.9	-4.5	.	-3.7	.	.	.
CO/N=C/C(=N\Nc1ccc(OC)cc1)C(=O)c1ccc(OC)cc1	55.4*	17.2	-8.0	18.4	34.9	39.1	52.1*	100.4*
COc1ccccc1CC(=O)Nc1ncc(C)s1	7.1	2.6	-37.9	-6.0	-1.0	-3.0	.	.
O=C(/C=C/c1cn(-c2ccccc2)nc1-c1ccc2c(c1)OCCO2)NCCO	0.4	-1.4	-9.7	-3.5	-1.6	8.9	.	.
O=C(NNC1CC(=O)N(c2ccc(Br)cc2)C1=O)c1cccs1 (stereo not drawn)	6.9	26.1	2.3	-10.3	15.5	5.9	.	.
O=C(NC(=S)NNC(=O)c1cnccn1)c1ccc(Cl)cc1	69.2*	16.8	-9.2	3.7	-12.8	94.1*	39.5	47.7*
COc1ccccc1/C=N/NC(=O)c1[nH]c(C)c(C(=O)N/N=C/c2ccccc2OC)c1C	-32.5	-10.0	-0.1	1.0	-7.3	-10.7	.	.
COc1cc(C(=O)Nc2ccc(C)cc2)c2ccccc2n1	63.6*	-6.8	.	18.0	41.6	50.3	48.5*	83.9*
